Experimental data from PMC12820563, “FoxP3 forms a head-to-head dimer in vivo and stabilizes its multimerization on adjacent microsatellites”.
The full ranking holds about 16,000 sequences; the median of “rpm ratio (pull-down/input)” is about 0.94, and the highest 2% start at about 1.7. The list comes from a sample in which the highest values are over-represented; it also holds similar and randomly drawn sequences.

Target: T1, MBP-FoxP1dN (Mus musculus, UniProt P58462 326-579)
T1 sequence: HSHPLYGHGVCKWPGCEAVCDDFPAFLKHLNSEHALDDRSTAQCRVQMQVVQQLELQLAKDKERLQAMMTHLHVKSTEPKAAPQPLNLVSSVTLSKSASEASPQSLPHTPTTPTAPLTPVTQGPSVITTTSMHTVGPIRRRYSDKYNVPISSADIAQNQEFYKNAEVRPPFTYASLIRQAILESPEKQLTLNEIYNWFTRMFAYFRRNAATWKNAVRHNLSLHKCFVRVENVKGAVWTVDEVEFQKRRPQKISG
Test: PD-seq (MBP pull-down with sequencing); 20 mM Tris-HCl pH 7.5, 100 mM NaCl, 1.5 mM MgCl2, 0.4 uM protein, 0.1 uM dsDNA library, 30 min, room temperature, amylose pull-down; high values mean tight binding
Details: protein: recombinant; tags: His6-MBP; chain copies: 2; dsDNA, one strand shown
Summary of the method: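 Binding is the reads-per-million enrichment of pull-down relative to input, pooled across replicates. For this, 0.4 µM His6-MBP-tagged mouse FoxP3 or FoxP1 fragment lacking the N-terminus, made in E. coli, was incubated with 0.1 µM Klenow-filled double-stranded degenerate DNA library for 30 min at room temperature in Tris pH 7.5 buffer with NaCl and MgCl2. Complexes bound to amylose resin were washed three times before proteinase K released the DNA for PCR barcoding and Illumina sequencing.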

Sequence	binding signal
GATGATTGTTCTCCCAGCTGATGAATTTTTGCATTCGAGTAAACAAATTTTCCTAATCTTTCTGTTCAAGCGCCATCTAC	1.48 RPM ratio (pull-down/input)
GATGATTGTTCTCCCAGCTGATGAATTGTTTCTCTCGAGTAAACAAATTTTCCTAATCTTTCTGTTCAAGCGCCATCTAC	1.33 RPM ratio (pull-down/input)
GATGATTGTTCTCCCAGCTGATGAATTCTGTTAGTCGAGTAAACAAATTTTCCTAATCTTTCTGTTCAAGCGCCATCTAC	1.29 RPM ratio (pull-down/input)
GATGATTGTTCTCCCAGCTGATGAATTGCAAATATCGAGTAAACAAATTTTCCTAATCTTTCTGTTCAAGCGCCATCTAC	1.85 RPM ratio (pull-down/input)
GATGATTGTTCTCCCAGCTGATGAATTGCTTAGGTCGAGTAAACAAATTTTCCTAATCTTTCTGTTCAAGCGCCATCTAC	1.02 RPM ratio (pull-down/input)
GATGATTGTTCTCCCAGCTGATGAATTTATGATATCGAGTAAACAAATTTTCCTAATCTTTCTGTTCAAGCGCCATCTAC	1.33 RPM ratio (pull-down/input)
GATGATTGTTCTCCCAGCTGATGAATTCGGGTTCTCGAGTAAACAAATTTTCCTAATCTTTCTGTTCAAGCGCCATCTAC	0.806 RPM ratio (pull-down/input)
GATGATTGTTCTCCCAGCTGATGAATTTTTGTTCTCGAGTAAACAAATTTTCCTAATCTTTCTGTTCAAGCGCCATCTAC	0.963 RPM ratio (pull-down/input)
GATGATTGTTCTCCCAGCTGATGAATTGGACTATTCGAGTAAACAAATTTTCCTAATCTTTCTGTTCAAGCGCCATCTAC	0.893 RPM ratio (pull-down/input)
GATGATTGTTCTCCCAGCTGATGAATTATTTATTTCGAGTAAACAAATTTTCCTAATCTTTCTGTTCAAGCGCCATCTAC	2.06 RPM ratio (pull-down/input)
GATGATTGTTCTCCCAGCTGATGAATTACTCCTCTCGAGTAAACAAATTTTCCTAATCTTTCTGTTCAAGCGCCATCTAC	1.05 RPM ratio (pull-down/input)
GATGATTGTTCTCCCAGCTGATGAATTTTCTGTGTCGAGTAAACAAATTTTCCTAATCTTTCTGTTCAAGCGCCATCTAC	0.968 RPM ratio (pull-down/input)
GATGATTGTTCTCCCAGCTGATGAATTCAGGCGGTCGAGTAAACAAATTTTCCTAATCTTTCTGTTCAAGCGCCATCTAC	0.783 RPM ratio (pull-down/input)
GATGATTGTTCTCCCAGCTGATGAATTGTTGACGTCGAGTAAACAAATTTTCCTAATCTTTCTGTTCAAGCGCCATCTAC	2.22 RPM ratio (pull-down/input)
GATGATTGTTCTCCCAGCTGATGAATTGTTGCTGTCGAGTAAACAAATTTTCCTAATCTTTCTGTTCAAGCGCCATCTAC	2 RPM ratio (pull-down/input)
GATGATTGTTCTCCCAGCTGATGAATTGGTCAGGTCGAGTAAACAAATTTTCCTAATCTTTCTGTTCAAGCGCCATCTAC	0.794 RPM ratio (pull-down/input)
GATGATTGTTCTCCCAGCTGATGAATTTCTATGATCGAGTAAACAAATTTTCCTAATCTTTCTGTTCAAGCGCCATCTAC	0.89 RPM ratio (pull-down/input)
GATGATTGTTCTCCCAGCTGATGAATTTTATCTGTCGAGTAAACAAATTTTCCTAATCTTTCTGTTCAAGCGCCATCTAC	0.918 RPM ratio (pull-down/input)
GATGATTGTTCTCCCAGCTGATGAATTGCTGTTTTCGAGTAAACAAATTTTCCTAATCTTTCTGTTCAAGCGCCATCTAC	2.45 RPM ratio (pull-down/input)
GATGATTGTTCTCCCAGCTGATGAATTAAGCTTATCGAGTAAACAAATTTTCCTAATCTTTCTGTTCAAGCGCCATCTAC	1.03 RPM ratio (pull-down/input)
GATGATTGTTCTCCCAGCTGATGAATTTCGAATCTCGAGTAAACAAATTTTCCTAATCTTTCTGTTCAAGCGCCATCTAC	0.83 RPM ratio (pull-down/input)
GATGATTGTTCTCCCAGCTGATGAATTGCAACATTCGAGTAAACAAATTTTCCTAATCTTTCTGTTCAAGCGCCATCTAC	1.75 RPM ratio (pull-down/input)
GATGATTGTTCTCCCAGCTGATGAATTGTTCTTATCGAGTAAACAAATTTTCCTAATCTTTCTGTTCAAGCGCCATCTAC	1.41 RPM ratio (pull-down/input)
GATGATTGTTCTCCCAGCTGATGAATTGTGTAATTCGAGTAAACAAATTTTCCTAATCTTTCTGTTCAAGCGCCATCTAC	1.32 RPM ratio (pull-down/input)
GATGATTGTTCTCCCAGCTGATGAATTTCTTGTTTCGAGTAAACAAATTTTCCTAATCTTTCTGTTCAAGCGCCATCTAC	1.14 RPM ratio (pull-down/input)
